Results filed as inconclusive are left out. The source made the active and inactive calls. The calls were made as follows, unless noted: active = hit-call score of the fitted dose curve at least 0.9, where 1 is the maximum; inactive = score below 0.9.
Assays:
[1] = TOX21_p53_BLA_p2_viability: Viability Assessment in the Tox21 HCT-116 p53 Agonism Beta-lactamase Assay, Phase 2 (AID 2283591; active = hit-call score of the fitted dose curve at least 0.9, where 1 is the maximum;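 also: compound exposure lasted 16 h at 37 °C; actives lower the ATP signal meaning cytotoxicity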)
In short: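 HCT-116 p53-bla cells (4000/well) rested 5 h at 37C, then received compounds in DMSO (217-fold dilution) for 16 h at 37C, 5% CO2. After the CCF4 read, CellTiter-Glo was added; ATP luminescence was read after 30 min at room temperature.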

[2] = target: Cellular tumor antigen p53 (Homo sapiens) (UniProt P04637); assay: TOX21_p53_BLA_p2_ratio: Tox21 HCT-116 p53 Agonism Beta-lactamase Assay, Ratio, Phase 2 (AID 2283592; active = hit-call score of the fitted dose curve at least 0.9, where 1 is the maximum)
Sequence of Cellular tumor antigen p53 (Homo sapiens) (P04637 whole entry, looked up): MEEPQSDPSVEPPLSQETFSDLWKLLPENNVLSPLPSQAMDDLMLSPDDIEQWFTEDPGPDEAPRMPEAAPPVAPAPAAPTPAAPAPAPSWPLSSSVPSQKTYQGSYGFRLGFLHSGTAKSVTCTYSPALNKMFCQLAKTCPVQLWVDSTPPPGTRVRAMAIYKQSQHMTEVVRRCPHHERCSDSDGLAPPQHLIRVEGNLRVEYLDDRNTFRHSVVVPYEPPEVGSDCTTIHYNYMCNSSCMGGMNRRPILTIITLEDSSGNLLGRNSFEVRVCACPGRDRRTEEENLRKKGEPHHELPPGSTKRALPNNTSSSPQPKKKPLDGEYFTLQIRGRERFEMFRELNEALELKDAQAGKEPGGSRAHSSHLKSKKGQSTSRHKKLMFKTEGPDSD
In short: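 Plated HCT116 p53-bla cells (4000/well) received compound after 5 h, then 16 h at 37C/5% CO2. CCF4-AM added, 2 h RT. Ratio of 460 to 530 nm emission taken as the p53 reporter signal.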

[3] = TOX21_p53_BLA_p3_viability: Viability Assessment in the Tox21 HCT-116 p53 Agonism Beta-lactamase Assay, Phase 3 (AID 2283593; active = hit-call score of the fitted dose curve at least 0.9, where 1 is the maximum;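 also: cells exposed to compound for 16 h before reading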)
In short: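 HCT-116 cells (4000/well) rested 5 h at 37C, then got DMSO compounds by pin tool (217-fold dilution) for 16 h at 37C, 5% CO2. After the bla read, CellTiter-Glo was added and luminescence read at 30 min, room temperature.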

[4] = target: Cellular tumor antigen p53 (Homo sapiens) (UniProt P04637); assay: TOX21_p53_BLA_p5_ratio: Tox21 HCT-116 p53 Agonism Beta-lactamase Assay, Ratio, Phase 5 (AID 2283599; active = hit-call score of the fitted dose curve at least 0.9, where 1 is the maximum)
In short: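 HCT-116 cells carrying a p53-inducible beta-lactamase reporter were seeded at 4000 cells/well and dosed after 5 h with compound in DMSO (217-fold dilution). After 16 h at 37C, CCF4-AM substrate was added for 2 h, and the 460/530 nm emission ratio was scored as gain-of-signal versus DMSO.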

[5] = target: Estrogen receptor (Homo sapiens) (UniProt P03372); assay: NVS_NR_hER: NovaScreen (NVS) Nuclear Receptor Binding Assay for human Estrogen Receptor (ER) (AID 2283348; active = hit-call score of the fitted dose curve at least 0.9, where 1 is the maximum)
Sequence of Estrogen receptor (Homo sapiens) (P03372 whole entry, looked up): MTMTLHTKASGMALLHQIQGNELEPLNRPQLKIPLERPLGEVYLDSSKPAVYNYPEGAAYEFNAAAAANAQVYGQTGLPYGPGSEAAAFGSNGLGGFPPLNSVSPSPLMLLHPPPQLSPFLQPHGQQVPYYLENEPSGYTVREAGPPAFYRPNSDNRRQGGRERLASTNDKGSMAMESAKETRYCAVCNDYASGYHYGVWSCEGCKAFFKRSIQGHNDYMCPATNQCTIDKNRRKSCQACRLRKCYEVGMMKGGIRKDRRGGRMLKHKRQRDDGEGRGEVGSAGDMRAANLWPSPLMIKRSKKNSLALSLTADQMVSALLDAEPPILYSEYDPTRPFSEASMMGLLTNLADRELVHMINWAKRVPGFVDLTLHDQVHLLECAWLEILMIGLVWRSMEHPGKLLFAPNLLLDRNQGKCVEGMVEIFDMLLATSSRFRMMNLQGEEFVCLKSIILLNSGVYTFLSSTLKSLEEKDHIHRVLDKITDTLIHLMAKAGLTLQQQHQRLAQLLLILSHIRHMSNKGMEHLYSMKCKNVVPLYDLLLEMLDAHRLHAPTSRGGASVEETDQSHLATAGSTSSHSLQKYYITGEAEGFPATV
In short: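 Radiodetection of ligand displacement in a lysate-based, cell-free format using MCF7 extracts, read at 18 hours. Duplicate 25 uM primary testing, then concentration series for actives.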

[6] = target: Cellular tumor antigen p53 (Homo sapiens) (UniProt P04637); assay: TOX21_p53_BLA_p3_ratio: Tox21 HCT-116 p53 Agonism Beta-lactamase Assay, Ratio, Phase 3 (AID 2283596; active = hit-call score of the fitted dose curve at least 0.9, where 1 is the maximum)
In short: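 Cells were seeded at 4000/well, rested 5 h at 37C, then dosed with DMSO compound solutions (217-fold dilution) for 16 h. CCF4-AM substrate was loaded for 2 h at room temperature, and the 460/530 nm emission ratio was fitted for gain of signal versus DMSO.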

[7] = TOX21_p53_BLA_p5_viability: Viability Assessment in the Tox21 HCT-116 p53 Agonism Beta-lactamase Assay, Phase 5 (AID 2283600; active = hit-call score of the fitted dose curve at least 0.9, where 1 is the maximum)
In short: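 Workflow: seed 4000 cells per well, wait 5 h, add compounds (DMSO, 217-fold dilution), incubate 16 h, load CCF4-AM 2 h, add CellTiter-Glo, read luminescence after 30 min.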

[8] = target: Cellular tumor antigen p53 (Homo sapiens) (UniProt P04637); assay: TOX21_p53_BLA_p4_ratio: Tox21 HCT-116 p53 Agonism Beta-lactamase Assay, Ratio, Phase 4 (AID 2283601; active = hit-call score of the fitted dose curve at least 0.9, where 1 is the maximum)
In short: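 HCT116 cells carrying an inducible beta-lactamase reporter were plated at 4000 cells/well, rested 5 h, then exposed to compounds in DMSO (217-fold dilution) for 16 h at 37C. CCF4-AM substrate was loaded 2 h at room temperature; 460/530 nm emission ratio scored gain-of-signal versus DMSO.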

[9] = target: CCAAT/enhancer-binding protein beta (Homo sapiens) (UniProt P17676); assay: ATG_C_EBP_CIS: Attagene CIS-FACTORIAL HepG2 Assay for human CCAAT/Enhancer Binding Protein (C/EBP) beta (AID 2282927); settings: HepG2 Attagene cis-factorial transcription factor reporter; actives raise or lower the signal
Sequence of CCAAT/enhancer-binding protein beta (Homo sapiens) (P17676 whole entry, looked up, the tested form may be a part): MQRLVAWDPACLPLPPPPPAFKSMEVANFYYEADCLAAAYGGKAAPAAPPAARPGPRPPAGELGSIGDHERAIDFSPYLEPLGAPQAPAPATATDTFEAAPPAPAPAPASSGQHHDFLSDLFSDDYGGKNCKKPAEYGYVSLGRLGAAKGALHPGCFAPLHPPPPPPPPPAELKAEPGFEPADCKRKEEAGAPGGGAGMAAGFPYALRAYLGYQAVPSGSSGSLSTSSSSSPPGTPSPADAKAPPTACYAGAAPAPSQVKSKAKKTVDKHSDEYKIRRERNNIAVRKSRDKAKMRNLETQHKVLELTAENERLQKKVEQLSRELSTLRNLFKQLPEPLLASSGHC
In short: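 Chemical-treated HepG2 cells (24 h) bearing cis-regulated reporter constructs were processed for total RNA, then reverse transcription, PCR amplification, fluorescent primer extension and fragment analysis; gain- and loss-of-signal were fitted against DMSO.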

[10] = ATG_CMV_CIS: Attagene CIS-FACTORIAL HepG2 Assay for human CMV (Internal Marker) (AID 2282928); settings: HepG2 CMV promoter reporter, transcription factor profiling; actives raise or lower the signal;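 also: endpoint acts as a background internal control marker rather than a target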
In short: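 24 h chemical treatment, HepG2 with transient multi-reporter transfection; RNA → oligo(dT) RT → PCR → 6-FAM extension → HpaI digest → CE fluorescence. Bidirectional fit, DMSO negative control.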

[11] = ATG_DR4_LXR_CIS: Attagene CIS-FACTORIAL HepG2 Assay for human Liver X Receptor (LXR), DR4 submotif (AID 2282929); settings: HepG2 Attagene DR4 cis-reporter, mRNA transcription; actives raise or lower the signal
In short: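 HepG2 cells were transiently transfected with multiple cis-regulated reporter units and dosed for 24 hours. The DR4 reporter mRNA was quantified by RT-PCR, 6-FAM labelling and capillary electrophoresis. Bidirectional fits used DMSO as baseline.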

[12] = ATG_AP_2_CIS: Attagene CIS-FACTORIAL HepG2 Assay for human Activator Protein 2 (AP-2) (AID 2282932); settings: HepG2 AP-2 cis-reporter, Attagene transcription factor profiling; actives raise or lower the signal
In short: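 Cells (HepG2) transfected with promoter-driven reporter constructs, treated 24 h. Total RNA reverse-transcribed, reporter cDNA PCR-amplified, FAM-labelled by primer extension, digested, resolved by capillary electrophoresis. Activity fitted both directions versus DMSO.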

[13] = ATG_BRE_CIS: Attagene CIS-FACTORIAL HepG2 Assay for human Bone Morphogenetic Protein (BMP) Response Element (BRE) (AID 2282933); settings: HepG2 BMP response element reporter, Attagene transcription factor profiling; actives raise or lower the signal
In short: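 HepG2 cells transiently transfected with multiplexed cis-element reporter units were dosed with chemical for 24 h. Reporter mRNA was measured by RT-PCR with fluorescent labelling, HpaI digestion and capillary electrophoresis; bidirectional fitting relative to DMSO.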

[14] = target: Transcription factor E2F1 (Homo sapiens) (UniProt Q01094); assay: ATG_E2F_CIS: Attagene CIS-FACTORIAL HepG2 Assay for human E2F Transcription Factor 1 (AID 2282935); settings: HepG2 Attagene cis-reporter, E2F reporter RNA transcripts; actives raise or lower the signal
Sequence of Transcription factor E2F1 (Homo sapiens) (Q01094 whole entry, looked up): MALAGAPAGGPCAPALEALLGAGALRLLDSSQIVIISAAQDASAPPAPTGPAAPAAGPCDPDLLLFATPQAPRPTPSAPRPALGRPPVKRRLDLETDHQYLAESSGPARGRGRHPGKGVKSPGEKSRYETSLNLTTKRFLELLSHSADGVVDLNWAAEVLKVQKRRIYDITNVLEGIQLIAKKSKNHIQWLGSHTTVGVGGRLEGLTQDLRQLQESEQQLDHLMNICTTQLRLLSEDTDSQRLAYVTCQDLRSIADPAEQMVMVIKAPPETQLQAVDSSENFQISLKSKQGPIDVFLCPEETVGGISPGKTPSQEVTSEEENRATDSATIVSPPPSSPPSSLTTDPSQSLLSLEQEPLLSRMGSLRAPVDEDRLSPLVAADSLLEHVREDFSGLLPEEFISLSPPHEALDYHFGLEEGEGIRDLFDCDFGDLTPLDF
In short: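 First, HepG2 cells were transfected with reporter transcription units. Next, they were dosed for 24 h. Then RNA was isolated, converted to cDNA, PCR-amplified, FAM-labeled, HpaI-digested and analyzed by capillary electrophoresis.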

[15] = ATG_E_Box_CIS: Attagene CIS-FACTORIAL HepG2 Assay for human Enhancer Box (E-box) (AID 2282936); settings: HepG2 E-box cis-reporter transcription, actives raise or lower the signal
In short: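 Endogenous transcription factor activity was sensed in human HepG2 liver cells through transfected cis-promoter reporter units. After 24 h of dosing, total RNA was reverse-transcribed and reporter cDNA resolved by capillary electrophoresis.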

[16] = ATG_M_61_CIS: Attagene CIS-FACTORIAL HepG2 Assay for M61 Transcription Factor (Internal Marker) (AID 2282937); settings: HepG2 Attagene CIS-FACTORIAL M61 internal marker reporter; actives raise or lower the signal
In short: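 HepG2 cells transiently transfected with multiplexed cis-promoter reporter units reporting endogenous transcription factor activity, measured 24 h after dosing. Reporter mRNA quantified by RT-PCR and capillary electrophoresis; bidirectional fit against DMSO baseline.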

[17] = ATG_EGR_CIS: Attagene CIS-FACTORIAL HepG2 Assay for human Early Growth Response 1 (EGR1) (AID 2282938); settings: HepG2 Attagene CIS-FACTORIAL EGR reporter mRNA; actives raise or lower the signal
In short: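 HepG2 cells transiently transfected with cis-element-driven multiplexed reporter units, dosed for 24 h. EGR1-element reporter mRNA quantified by RT-PCR, 6-FAM labelling, HpaI digestion and capillary electrophoresis; bidirectional fit versus DMSO.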

[18] = ATG_M_19_CIS: Attagene CIS-FACTORIAL HepG2 Assay for M19 Transcription Factor (Internal Marker) (AID 2282939); settings: HepG2 Attagene CIS-FACTORIAL M19 internal marker reporter; actives raise or lower the signal
In short: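 HepG2 cells transiently transfected with cis-regulated multiple reporter transcription units were dosed for 24 h; reporter mRNA was quantified by RT-PCR, 6-FAM primer-extension labelling, HpaI digestion and capillary electrophoresis, with bidirectional fitting against DMSO baseline.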

[19] = ATG_FoxO_CIS: Attagene CIS-FACTORIAL HepG2 Assay for human Forkhead box O (FoxO) (AID 2282943); settings: HepG2 Attagene cis-reporter, FoxO element, mRNA; actives raise or lower the signal
In short: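 24 h chemical exposure, HepG2 with transient cis-MRTU transfection. RNA extraction, oligo(dT) RT, reporter-specific PCR, primer-extension labelling, HpaI digestion, CE fragment analysis; bidirectional fit, DMSO baseline.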

[20] = TOX21_p53_BLA_p4_viability: Viability Assessment in the Tox21 HCT-116 p53 Agonism Beta-lactamase Assay, Phase 4 (AID 2283597; active = hit-call score of the fitted dose curve at least 0.9, where 1 is the maximum;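 also: hits lower the luminescence signal meaning cytotoxicity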)
In short: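 Readout: ATP luminescence (CellTiter-Glo), measured 30 min after reagent addition at RT. The reagent followed a 2 h CCF4-AM incubation, and the cells had been exposed to compound for 16 h at 37C.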

Measured: AC50

COc1ccccc1Oc1c(NS(=O)(=O)c2ccc(C(C)(C)C)cc2)nc(-c2ncccn2)nc1OCCO
inactive: [1] | [2] | [3] | [4]

CC1(O)CSC(C)(O)CS1 (stereo not drawn)
inactive: [5] | [1] | [2] | [6] | [4] | [7] | [8]

[O-][n+]1ccc(Cl)cc1
not listed: [1] | [3] | [4] | [5] | [6] | [7] | [8] | [20]
inactive: all other assays above

Cc1cc(O)cc(C)c1Cl
inactive: [9] | [12] | [13] | [14] | [15] | [16] | [17] | [18] | [19]
active: [10] 37.3 µM | [11] 65.4 µM

C1CN(CCOCCN2CCOCC2)CCO1
inactive: [1] | [6]

CCC(C)=NO
not listed: [5] | [7] | [20]
inactive: all other assays above

CCC(C)(CCC(C)C)C(=O)O (stereo not drawn)
inactive: [9] | [10] | [11] | [12] | [13] | [14] | [15] | [16] | [17] | [18] | [19]

CC(=O)O[C@]1(C(C)=O)CC[C@H]2[C@@H]3C=C(C)C4=CC(=O)CC[C@]4(C)[C@H]3CC[C@@]21C
inactive: [5] | [1] | [2] | [3] | [6] | [4] | [7] | [8]

CCC(=O)OCc1ccc(OC)cc1
not listed: [2] | [3] | [5] | [7]
inactive: all other assays above
